# ChEMBL document CHEMBL3988442, “University of Dundee, Small-Polar-MMV Screening Library” (2021)
# Target: Sialic acid-binding Ig-like lectin 9 (Homo sapiens) (UniProt Q9Y336)
# Test: Hs-Siglec9 ALPHAscreen SOP 20170721
# Parameters: scale not given: direction of the effect not stated beside the values
# Conditions: 10 µM
# Sialic acid-binding Ig-like lectin 9 (Homo sapiens), sequence (Q9Y336 whole entry): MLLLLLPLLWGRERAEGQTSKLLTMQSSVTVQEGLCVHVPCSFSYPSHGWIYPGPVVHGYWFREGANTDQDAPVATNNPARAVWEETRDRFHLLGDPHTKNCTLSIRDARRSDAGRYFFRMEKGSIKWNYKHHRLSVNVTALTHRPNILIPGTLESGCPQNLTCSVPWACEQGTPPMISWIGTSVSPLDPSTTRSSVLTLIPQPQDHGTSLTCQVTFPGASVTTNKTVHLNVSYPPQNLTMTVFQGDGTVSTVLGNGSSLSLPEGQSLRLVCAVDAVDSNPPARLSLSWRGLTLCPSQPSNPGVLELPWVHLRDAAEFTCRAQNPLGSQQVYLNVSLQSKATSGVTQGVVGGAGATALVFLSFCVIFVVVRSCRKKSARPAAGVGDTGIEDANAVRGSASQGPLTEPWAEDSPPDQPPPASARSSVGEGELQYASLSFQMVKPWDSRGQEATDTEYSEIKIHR
row,SMILES,Percent Effect [%]
1,CCN(CC1CN(CCc2ccccn2)CCO1)c1cccnn1 (stereo not given),-0.0186
2,O=C(NCc1ccc(-n2cncn2)nc1)c1ccoc1,31.6
3,Cc1ccsc1C(=O)N1CC(C(=O)N2CCOCC2)C2(CCOCC2)C1 (stereo not given),-9.65
4,Cn1ncc2c(=O)[nH]c(CN3CCCC3CC3CCCCC3)nc21 (stereo not given),4.78
5,CCN1C[C@H]2CCN(C(C)=O)CC[C@H]2S1(=O)=O,-0.534
6,COc1ccc(-c2nc(CN3CCOCS3(=O)=O)c(C)o2)cc1,2.98
7,Cn1nc(C2CN(C(=O)c3cscn3)C2)c2nccnc21,-2.09
8,c1coc(CN2CCCC3(COCCN(Cc4c[nH]nn4)C3)C2)c1 (stereo not given),8.5
9,COCCO[C@@H]1C[C@H]2CN(C(=O)c3cnccn3)CCN2C1,4.55
10,CC(=O)N1CCC(C(=O)c2cc(C)cnc2N)CC1,3.51
11,Cc1ccc(C(=O)N(C)Cc2cc(Br)cs2)c(=O)[nH]1,-2.8
12,Cc1nc(C)n(CC2CN(CCc3ccncc3)CCO2)n1 (stereo not given),6.79
13,CN(CC(N)=O)S(=O)(=O)c1ccc(F)cc1Cl,5.52
14,CC(=O)NCC1CCN(CC2CCOc3ccccc3C2)CC1 (stereo not given),14
15,Cc1nn(-c2ccccc2)nc1C(=O)N1CCCC1c1cnn(C)c1 (stereo not given),2.1
16,CCC1=N[C@@]2(CC[C@@H]3CN(CC4CC4)C[C@@H]32)C(=O)N1C,0.724
17,Cc1cccc2c1OCCC2NCc1c(C)nn(C)c1N(C)C (stereo not given),0.779
18,Cc1ccc(CN2C[C@@H]3COC[C@@H](NS(C)(=O)=O)[C@@H]3C2)o1,-2.48
19,CN(Cc1ccc(Cl)s1)C(=O)NCc1nnc2n1CCC2,-10.7
20,Cn1cnc(S(=O)(=O)N2CCN(Cc3ccco3)CC2)c1Cl,4.71

row,SMILES,Percent Effect [%]
1,CN(Cc1nc(-c2ccco2)no1)C1CCCN(c2cccnn2)C1 (stereo not given),-5.93
2,CC(C)(O)CN1CCN(C(=O)c2sccc2C2CC2)CC1,2.31
3,COc1ccccc1NC(=O)NCC(O)(c1ccccc1)C1CC1 (stereo not given),33.1
4,O=C(c1cccnc1)N1CCCC2(CCN(c3ccsc3)C2=O)C1 (stereo not given),-9.57
5,CC(O)CN1CCN(Cc2csc(-c3ncccn3)n2)CC1 (stereo not given),-8.16
6,O=C(c1ccc(O)c(Cl)c1)N1CCC(c2n[nH]c(C3CC3)n2)CC1,-6.96
7,Cn1cnc(S(=O)(=O)NCCCN2CCCCCC2)c1Cl,10.5
8,CCOC(=O)CCNC(=O)N1CCN(c2nc3ccccc3n2C)CC1,4.46
9,CC(=O)N1CCCCC1c1nc(N)ncc1-c1ccccc1 (stereo not given),-4.89
10,Cc1nn(C)c(C)c1-c1cncc(C2CCN(S(C)(=O)=O)CC2)n1,4.44
11,Cc1nn(C)c(N2CCOCC2)c1CNCc1ccnc(N(C)C)c1,-0.165
12,O=C(C1CCC1)N1CCN(Cc2ccsc2)[C@H]2CS(=O)(=O)C[C@H]21,4.76
13,CSC(C)C(=O)N1CCCN(Cc2cscn2)CC1 (stereo not given),-6.37
14,CN(Cc1cccc(F)c1)C1CCN(CCc2ccccn2)CC1,-1.38
15,CNC(=O)[C@H]1CCS(=O)(=O)[C@@H]2CN(Cc3ccc(OC)cc3)C[C@H]12,2.93
16,O=C(NCC1CC1)[C@@H]1CCO[C@@H]2CCN(Cc3ccco3)C[C@H]21,-4.47
17,Cc1ccsc1C(=O)N1CC(C(=O)NCC2CC2)C2(CCOCC2)C1 (stereo not given),-3.49
18,CCN(c1ccc(C(=O)N2CCCC2)cc1)S(=O)(=O)CC,-5.1
19,Cc1nc(CN2CCC3(CCCN(Cc4cnn(C)c4)C3)C2=O)cs1 (stereo not given),4.34
20,CC(NC(=O)CNCCn1cccn1)c1ccc2c(c1)OCCO2 (stereo not given),7.51
